Shown are actives, neighbours in structure and some others; about 19% of the full set was active somewhere.
HT1080 IDH1KD tx: qHTS for induction of synthetic lethality in tumor cells producing 2HG: qHTS for the HT-1080-IDH1KD cell line; Potency, µM (highest dose often 46.1 µM), inactives show at the top dose activity, negative = toxicity, usual class: cytotoxic; HT-1080 IDH1 knockdown viability, ATP luminescence, 48 h; hit rate 2% among 360,000;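 further: potency means the concentration at half of the fitted maximal effect; 0% = DMSO wells and -100% = cell-free medium wells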
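HT-1080-IDH1KD cells (IDH1 knocked down), 750/well in RPMI with 5% FBS, treated with compound 48 h at 37 degrees C. Viability by CellTiter-Glo luminescence, normalised to DMSO and no-cell wells; concentration-response curves classed.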
TDP1 cell noCPT: qHTS for Inhibitors of human tyrosyl-DNA phosphodiesterase 1 (TDP1): qHTS in cells in absence of CPT; hit rate 15% among 420,000; Potency, µM (titrated, usually from 46.2 µM), inactives show at the top dose activity change, negative = growth inhibition, most hits filed as inhibitors; DT40 Tdp1-/- hTDP1 cells, no CPT, ATP luminescence, 48 h; further: potency means the concentration at half of the fitted maximal effect; nearly all actives have a fitted effect of over 55% in size
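Cells were dispensed at 400 per well, compounds added by pin tool, plates incubated ≥48 hr at 37 °C, then CellTiter-Glo added for 30 min at room temperature before luminescence reading. Line: DT40 Tdp1-/- complemented with hTDP1; camptothecin omitted.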
IL-1B inflam inh: qHTS for Inhibitors of Inflammasome Signaling: IL-1-beta AlphaLISA Primary Screen | THP-1 LPS/ATP IL-1B secretion, AlphaLISA, 16 h; hits give low values | activity change, % at 57.5 µM | hit rate 4.7% among 360,000 | AID 743279, 2014; in the data active means activity change below about -50%; inconclusive means mostly about -30% to -49%
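THP-1 cells pretreated 1 hr with compounds (up to 57.5 uM final), then stimulated with LPS (250 ng/mL final) plus ATP (1.25 mM final); secreted IL-1B measured by AlphaLISA after 16 hr, decreased signal indicating inhibition.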
TDP1 cell CPT: qHTS for Inhibitors of human tyrosyl-DNA phosphodiesterase 1 (TDP1): qHTS in cells in presence of CPT; chicken DT40 Tdp1-/-;hTDP1 cells + 20 nM CPT, ATP luminescence, 48 h; Potency, µM (top dose mostly 46.2 µM), inactives show at the highest dose activity change, negative = growth inhibition, usual class: inhibitors; hit rate 12% among 420,000; further: potency means the concentration at half of the fitted maximal effect; nearly all actives have a fitted effect of over 55% in size
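Chicken DT40 Tdp1-/- cells complemented with human TDP1, 400 cells/well, exposed to compounds plus 20 nM camptothecin for at least 48 h at 37 C; viability read as ATP content by CellTiter-Glo luminescence.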
HT1080NT lethal: qHTS for induction of synthetic lethality in tumor cells producing 2HG: qHTS for the HT-1080-NT fibrosarcoma cell line; hit rate 1.6% among 360,000; HT-1080-NT fibrosarcoma viability, CellTiter-Glo ATP luminescence, 48 h; Potency, µM (top dose mostly 46.1 µM), for inactives: at the highest dose activity, negative = less viability, usual class: cytotoxic; AID 686970, 2013;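 further: NT is the 2HG producing partner of a matched IDH1 knockdown line; potency means the concentration at half of the fitted maximal effect; 0% = DMSO-treated cells and -100% = media-only wells without cells; nearly all actives have a fitted effect of over 55% in size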
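Toxicity toward the 2HG-producing NT line was scored as %Activity, normalised to DMSO and no-cell wells, from CellTiter-Glo luminescence after 48 hours' treatment.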
* marks the source's active call; other numbers are inactive results; [ ] = another dose, or the depositor's remark. Unless noted, the call rests on the fitted dose curve; in most records, active means well fitted curve in the direction sought with a large enough effect; inconclusive means small, poorly fitted or top-dose-only effect, or another doubt; inactive means no such curve, though single readings can be large; an effect the other way counts as inactive or inconclusive. Unless noted, on the % scale 0 is the no-effect control and ±100 the full control effect.

Results for Cn1nccc1-c1coc2c(C(=O)NCC3CCOCC3)cccc12 ?
HT1080 IDH1KD tx: 13%; TDP1 cell noCPT: 23µM*; IL-1B inflam inh: 65; TDP1 cell CPT: inconclusive; HT1080NT lethal: 0%

How did CCCCCc1cc(=O)oc2c(C(CCN3CCCCC3)c3ccc4c(c3)OCO4)c(OC)cc(OC)c12 (centres undefined) do in these assays?
HT1080 IDH1KD tx: inconclusive; TDP1 cell noCPT: inconclusive; IL-1B inflam inh: -18; TDP1 cell CPT: 23µM*; HT1080NT lethal: inconclusive

What do the screens show for `CSC1=NC2(CCN(C(=O)NC3CCCCC3)CC2)N=C1c1ccc(C(C)(C)C)cc1`?
TDP1 cell noCPT: -6%; TDP1 cell CPT: -16%

How did O=C(NCc1ccc2c(c1)CCN2C(=O)c1ccncc1)c1cccc(Cl)c1 do in these assays?
TDP1 cell noCPT: inconclusive; TDP1 cell CPT: 21µM*

How did COc1ccc2c(c1)c(C(=O)CNc1nc(C)cs1)c(C)n2C do in these assays?
HT1080 IDH1KD tx: 2%[9.24 µM]; TDP1 cell noCPT: 21µM*; IL-1B inflam inh: inconclusive; TDP1 cell CPT: inconclusive; HT1080NT lethal: -26%

Results for CN(C(=O)COC(=O)c1cc[n+]([O-])cc1)c1ccccc1 ?
HT1080 IDH1KD tx: 8%; TDP1 cell noCPT: 22%; IL-1B inflam inh: 33; TDP1 cell CPT: -3%; HT1080NT lethal: 15%

Results for COc1ccc(C(C(=O)NCc2ccccc2)N(C(=O)c2snc(C(N)=O)c2N)c2ccccc2OC)cc1OC (centres undefined) ?
HT1080 IDH1KD tx: -9%; TDP1 cell noCPT: inconclusive; IL-1B inflam inh: 0; TDP1 cell CPT: inconclusive; HT1080NT lethal: -7%

Results for COc1ccc(COCCN2CCN(S(=O)(=O)c3ccc(C)cc3)CCC2=O)cc1 ?
HT1080 IDH1KD tx: 5%; TDP1 cell noCPT: inconclusive; IL-1B inflam inh: -11; TDP1 cell CPT: 21µM*; HT1080NT lethal: 5%

Results for O=C(NC(=S)Nc1cccc(Cl)c1N1CCCCC1)c1ccco1 ?
HT1080 IDH1KD tx: inconclusive; TDP1 cell noCPT: inconclusive; IL-1B inflam inh: 18; TDP1 cell CPT: inconclusive; HT1080NT lethal: 11µM*

How did O=C(NCC(c1ccc2c(c1)OCO2)N1CCN(c2ccccc2)CC1)c1ccccc1 (centres undefined) do in these assays?
TDP1 cell noCPT: 10µM*; TDP1 cell CPT: 13µM*

What do the screens show for `CC(C)CCn1nnnc1CN1CCN(c2ccccc2)CC1`?
HT1080 IDH1KD tx: 10%; TDP1 cell noCPT: -18%; IL-1B inflam inh: 1; TDP1 cell CPT: 12%; HT1080NT lethal: 8%

Results for COc1ccc(-c2nc3scc(CCNS(=O)(=O)c4ccc(Oc5ccccc5)cc4)n3n2)cc1 ?
TDP1 cell noCPT: inconclusive; TDP1 cell CPT: -13%

Results for O=C(CN(Cc1ccco1)Cc1ccco1)Nc1cc(S(=O)(=O)N2CCCCC2)ccc1Cl ?
HT1080 IDH1KD tx: inconclusive; TDP1 cell noCPT: 12µM*; IL-1B inflam inh: -26; TDP1 cell CPT: 13µM*; HT1080NT lethal: -7%

How did O=C(c1cc(Cl)ccc1O)N1CCN(S(=O)(=O)Cc2ccccc2)CC1 do in these assays?
HT1080 IDH1KD tx: -3%; TDP1 cell noCPT: -20%; IL-1B inflam inh: 48; TDP1 cell CPT: -21%; HT1080NT lethal: -3%
